# Measured values: PubChem BioAssay (NCI)
# Compounds without any hit were thinned out: in the full panel of roughly 83,000, 20% have a hit.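 Single-concentration screen, 48 h exposure, 96-well plates. Endpoint: percent growth. Below 10 = active.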 A number with no mark means an inactive call. Active and inactive are the calls of the source.
# Tested on: 786-0 renal
# Test: NCI-60 one-dose screen, 48 h (100 = growth as untreated, 0 = no growth, -100 = all killed)
# Conditions: 10 µM unless noted
row,Structure (SMILES),growth
1,COc1cc(NCCCN=C(N)N)c2ncccc2c1,95.4%
2,ClCCN(CCCl)c1nc(Cl)c(C2CC(c3ccccc3)=NN2c2cc(Cl)cc(Cl)c2)s1 (stereo not drawn),100%
3,CCCCCCCC(=O)OCC(=O)[C@]1(O)Cc2c(O)c3c(c(O)c2[C@@H](OC2CC(N)C(O)C(C)O2)C1)C(=O)c1c(OC)cccc1C3=O (stereo partly drawn),-82.9% (active)
4,COC[C@@H]1C[C@@]2(C)[C@@H](CC[C@@H]3[C@@H]2CC[C@@]2(C)[C@H]3CC[C@]2(C)O)CC1=O,94.9%
5,C[C@]12CC[C@@H]3c4ccc(Oc5nc(N6CC6)nc(N6CC6)n5)cc4CC[C@H]3[C@@H]1CCC2=O,32.4%
6,O=C1OCC2=C1C(c1ccccc1)c1cc3c(cc1N2)OCO3 (stereo not drawn),15.9%
7,CCC1(C)CC(CCNCc2ccccc2O)(c2ccc(C)cc2)CCO1 (stereo not drawn),101%
8,ClCCN(CCCl)Cc1ccc(Nc2ccnc3cc(Cl)ccc23)cc1,8.84% (active)
9,c1ccc(Nc2nc(-c3ccccc3)c[se]2)cc1,93%
10,CCN(CC)CCOC(=O)C(OC(C)C)(c1ccccc1)c1ccccc1,88.2%
11,CCCc1cc(O)c2c3c(c(=O)oc2c1)CN(C)CC3,55%
12,ClCCN(CCCl)c1ccc(/C=N/Nc2ncnc3nc[nH]c23)cc1,80.2%
13,CCC1(C(C)C)C(=O)NC(=S)NC1=O,108%
14,CC(C)(N)Cc1ccccc1,91.3%
15,CC1(C)N=C(N)N=C(N)N1c1cccc(CCCCc2ccc(Cl)c(S(=O)(=O)F)c2)c1,5.96% (active)
16,COc1cc(C=C2c3ccccc3C(=O)c3ccccc32)ccc1OCCCCOc1cc2c(cc1OC)C(=O)N1CCCC1C=N2 (stereo not drawn),-100% (active)
17,C[CH2][Sn]([Cl])([Cl])[CH2]C.Oc1ccccc1C=NCCN=Cc1ccccc1O,116%
18,COc1ccc(O)c(CNC(=O)CN2CCCC2=O)c1,105%
19,CCOC(=O)C(Cc1ccc(N(CCCl)CCCl)cc1)NC(=O)C(CC(C)C)NC(C)=O (stereo not drawn),9.46% (active)

row,Structure (SMILES),growth
1,C[C@]12CC[C@H]3[C@@H](CC[C@]4(O)C[C@@H](O[C@@H]5O[C@H](CO)[C@@H](O[C@@H]6OC[C@@H](O)[C@H](O)[C@H]6O)[C@H](O)[C@H]5O)CC[C@]34C=O)[C@@]1(O)CC[C@@H]2C1=CC(=O)OC1,0.0388% (active)
2,Clc1ccc2nnnn2n1,23%
3,CC1(C)N=C(N)N=C(N)N1c1ccc(CCCCc2ccc(Cl)c(S(=O)(=O)F)c2)c(Cl)c1,-20.2% (active)
4,CC(=O)[O][Hg][c]1c(N)c(C)cc(C)c1F,-31.7% (active)
5,O=C(NCCN1CC1)C(=O)NCCN1CC1,98.3%
6,[Au+].[N-]=C=O.c1ccc(CN2[CH-]N(Cc3ccccc3)C(c3ccccc3)=C2c2ccccc2)cc1,90.2%
7,O=C(O)CNC(=O)C(Cl)(Cl)Cl,98.8%
8,N#C[Se]Cc1cc(-c2ccccc2)n(-c2ccc(S(N)(=O)=O)cc2)n1,-24.7% (active)
9,CCCCCC1(CCBr)C(=O)NC(=O)NC1=O,95.9%
10,O=C(O)C(O)C(O)C1[O][Sb]([c]2ccc([N+](=O)[O-])cc2)[O]C1CO (stereo not drawn),104%
11,O=Cc1cn(Cc2ccc(Cl)cc2)c2ccccc12,94.1%
12,COc1cc(NC(C)CCCNC2CN3CCC2CC3)c2ncccc2c1 (stereo not drawn),62.5%
13,Cc1ccc(C(=O)NCCCOc2ccc(N)cc2Cl)cc1S(=O)(=O)F,86%
14,CC(=O)OCC1O[C@@H]([S-])C(OC(C)=O)[C@H](OC(C)=O)[C@@H]1OC(C)=O.[Au+].c1ccc(CN2[CH-]N(Cc3ccccc3)C(c3ccccc3)=C2c2ccccc2)cc1,40.1%
15,O=C(Nc1ccc(Cl)cc1)Nc1nccs1,56.8%
16,Clc1ccc(COC(Cn2ccnc2)c2ccc(Cl)cc2Cl)cc1 (stereo not drawn),68.5%
17,CC1CCCC(C[N+](C)(C)C)C1=O (stereo not drawn),112%
18,CC(=O)/C=C/c1ccc2c(c1)OCO2,99%
19,O=C(O)c1ccc([S-])cc1.[Au+].c1ccc(CN2[CH-]N(Cc3ccccc3)C(c3ccccc3)=C2c2ccccc2)cc1,-70.3% (active)
